Source: PubChem BioAssay AID1347416 (National Center for Advancing Translational Sciences (NCATS), 2020)
The campaign covered roughly 4,100 compounds. About 1,600 (39%) were called active. Not shown: some 25% with an inconclusive outcome. Calls follow the shape of the dose curve; as a rule, active = well fitted inhibition curve with a large enough effect; inconclusive = small, poorly fitted or top-dose-only effect; inactive = no such curve, though single readings can be large or run the other way. Some of the results follow.

Assay: qHTS Validation assay for Inhibitors of Plasmodium falciparum Dd2 growth in vitro; also: nearly all actives have a fitted effect of over 70% in size
Conditions: P. falciparum Dd2 in RBCs, SYBR Green growth, 72 h; series mostly up to 28.7 µM; activity change, negative = inhibition: at the top concentration
Procedure, shortened: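 P. falciparum Dd2-infected red blood cells (2.5% hematocrit, 0.3% parasitemia) grown 72 h at 37 °C under 5% O2 with compounds in a titration, 29 uM to 0.5 nM final. Growth read as SYBR Green-1 fluorescence after ~16 h lysis; artesunate 300 nM as positive control.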
% is scaled to controls: 0 for no effect and ±100 for the full control effect; potency is read from the fitted curve at half-maximal effect.

| Structure (SMILES) | activity change, negative = inhibition | Potency |
| --- | --- | --- |
| COc1ccc(-c2cc(C[C@@H]3CC[C@H](O)[C@@H](CNCc4ccccc4OC)O3)no2)cc1 | – | 3.44 µM (active) |
| CC(NC(=O)c1ccc(NC(=O)c2ccco2)cc1)c1ccccc1 (stereo unspecified) | 117% (inactive) | – |
| CCC(=O)N1CCN(c2nc3c(s2)CC(C(=O)NCc2ccc(C)o2)CC3)CC1 (stereo unspecified) | -36.4% (inactive) | – |
| CC(=O)Nc1ccc(CN2CCC3(CC2)CNc2ccccc2[S+](=O)([O-])N3)cc1 | 0% (inactive) | – |
| COc1ccc(/C=N/Nc2cc(C)nc(-n3nc(C)cc3C)n2)c(OC)c1 | – | 5.31 µM (active) |
| O=C(Nc1ccc(Br)cc1)c1ccc(F)c(S(=O)(=O)NC2CCCCCC2)c1 | – | 9.44 µM (active) |
| Cc1ccc(-c2cc(=O)c3cc(C)ccc3[nH]2)cc1 | – | 10.6 µM (active) |
| CNC(=O)[C@@H]1C[C@@H](n2cc(CN(C)C(=O)c3cc(F)ccc3Cl)nn2)CN1 | 1.69% (inactive) | – |
| O=C(N/N=C(\c1ccccc1)c1cccnc1)c1cccc(F)c1 | – | 4.22 µM (active) |
| Cc1cccc(C)c1NC(=O)CN1C(=O)NC(c2ccccc2Cl)C2=C1COC2=O (stereo unspecified) | -22% (inactive) | – |
| c1csc(-c2ccnc(N[C@H]3CO[C@H]4[C@@H]3OC[C@@H]4NCC3CCCCC3)n2)c1 | – | 12.2 µM (active) |
| O=C(NCc1ccccc1)N1CCC(c2nc(C3CCOCC3)no2)CC1 | 13% (inactive) | – |
| CC(=O)Nc1ccc(CN2CCn3c(nn(-c4ccc(Cl)cc4)c3=O)C2)cc1 | 14.2% (inactive) | – |
| CN(C)CC(CCC(CN(C)C)C(O)(c1ccccc1)c1ccccc1)C(O)(c1ccccc1)c1ccccc1 (stereo unspecified) | – | 2.11 µM (active) |
| O=C(O)CCC(=O)Nc1ccc(-n2ccc(C(F)(F)F)n2)cc1 | 57% (inactive) | – |
| O=C(Nc1ccc(S(=O)(=O)NC2=NCCCCC2)cc1)c1ccco1 | 32.7% (inactive) | – |
| Cc1ccc(NC(=O)Cn2c(-c3ccccc3)nc(C)c(CCO)c2=O)cc1Cl | – | 10.6 µM (active) |
| Cc1ccc(-c2csc3nc[nH]c(=O)c23)c(C)c1 | 48.1% (inactive) | – |
| O=C(CCn1c(=O)c2cccn2c2cccnc21)NCc1ccc(F)cc1 | 3.25% (inactive) | – |
| Cc1ccccc1NC(=O)c1c(NC(=O)c2cccs2)sc2c1CCC(C)C2 (stereo unspecified) | -9.18% (inactive) | – |
| COc1ccc(-c2c3c(nc4sc(C(=O)Nc5ccc(F)cc5)c(N)c24)CC(C)(C)CC3=O)cc1 | – | 0.944 µM (active) |
| Cc1oc2ccc(O)c(CN3CCN(Cc4ccccc4)CC3)c2c1C(=O)Nc1cccc(Cl)c1C | – | 0.596 µM (active) |
| CC(C)(C)CC(C)(C)c1ccc(O)c(Cc2ccc(Cl)cc2Cl)c1 | – | 1.68 µM (active) |

| Structure (SMILES) | activity change, negative = inhibition | Potency |
| --- | --- | --- |
| COc1ccc(-c2ccc3ncc(Nc4ccnc(N5CCOCC5)c4)n3n2)cn1 | – | 4.85 µM (active) |
| O=C(C1CC1)N1CCc2cc(Br)cc(S(=O)(=O)N3CCN(c4cccc(C(F)(F)F)c4)CC3)c21 | – | 4.73 µM (active) |
| Cc1ccc(CN2COc3cc(C)c4c(oc(=O)c5ccccc54)c3C2)cc1 | – | 1.33 µM (active) |
| COC(=O)[C@H](Cc1ccc(OC)cc1)NC(=O)[C@H]1CN(C(=O)c2ccc(N(C)C)cc2)CCN1C(=O)C1CCCCC1 | – | 0.668 µM (active) |
| COc1ccc(CCNC(=O)c2cc(C(=O)c3cc(Cl)ccc3O)cn(CCc3ccc(OC)cc3)c2=O)cc1 | – | 3.76 µM (active) |
| Cn1c(=S)c2[nH]c(SCCN3CCCC3)nc2n(C)c1=O | -13.5% (inactive) | – |
| COc1cc(C2NC(=O)c3c(sc4c3CCN(C)C4)N2)cc(OC)c1OC (stereo unspecified) | 12.5% (inactive) | – |
| O=C(Nc1cc(C(F)(F)F)cc(C(F)(F)F)c1)Nc1cnn(-c2ccc([N+](=O)[O-])cc2)c1C(F)(F)F | – | 6.68 µM (active) |
| C[C@]1(CO)[C@H]2Cc3sc(NC(=O)C4CCCCC4)nc3[C@@H](CC(=O)NCc3cccnc3)[C@]2(C)CC[C@H]1O | -11.7% (inactive) | – |
| O=C(Nc1ccc2c(N3CCOCC3)ncnc2c1)c1cccc(Br)c1 | – | 4.22 µM (active) |
| COc1ccc(-c2noc(-c3cccn3CC(=O)NC3CCCCC3)n2)cc1F | 6.59% (inactive) | – |
| COc1ccccc1N1CCN(CCCNC(=O)c2cnn(-c3ccccc3Cl)c2C2CCN(C(=O)OC(C)(C)C)CC2)CC1 | – | 2.37 µM (active) |
| CC(C)(C)c1ccc(C(=O)N2CCN(Cc3cc(=O)n4nc(-c5ccccc5F)sc4n3)CC2)cc1 | 19% (inactive) | – |
| COCCN1C(=O)CCC2(CNC(=O)CCc3nc4ccccc4[nH]3)CCCC=C12 (stereo unspecified) | 12.1% (inactive) | – |
| CCCc1cc(=O)oc2cc(C)cc(OCC(=O)Nc3cccnc3)c12 | – | 0.531 µM (active) |
| Cc1cc(/C(N)=N/OC(=O)c2ccccc2Cl)no1 | 5.14% (inactive) | – |
| CCC(C(=O)Nc1nc(C)c(C)s1)c1ccccc1 (stereo unspecified) | -13.3% (inactive) | – |
| CCCNCC(O)COc1ccccc1C(=O)CCc1ccccc1 (stereo unspecified) | – | 0.842 µM (active) |
| CCN1CCN(C(=O)c2ccc3c(c2)N(Cc2c(F)cccc2Cl)C(=O)c2ccccc2S3)CC1 | – | 0.0084 µM (active) |
| COc1ccc(-c2cc(N3CCCC(NC(=O)c4cccc(F)c4)C3)n[nH]2)cc1 (stereo unspecified) | -11.7% (inactive) | – |
| COc1cccc(NC(=O)c2sc3nc(C)c(C(=O)Nc4ccc(C)cc4C)c(-c4ccccc4Cl)c3c2N)c1 | – | 2.66 µM (active) |
| COc1ccccc1NC(=O)Cn1c(=O)n(CCC(=O)NCC2CCCO2)c(=O)c2cc(OC)c(OC)cc21 (stereo unspecified) | -20.6% (inactive) | – |
| CCCCC(O)(c1ccc(CC)cc1)C(CN1CCOCC1)c1ccccc1 (stereo unspecified) | – | 4.73 µM (active) |
